An excerpt weighted towards active compounds, which were near 2.9% of everything screened.
KKLEB tox = CF airway cell cytotoxicity counter-screen; AID 602141; activity change (cytotoxicity), % at 5 µM; 360,000 tested, 0.36% active; KKLEB CF airway cells viability, ATPlite luminescence, overnight; stronger effect = lower value; cells stimulated with P. aeruginosa culture filtrate;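 active = corrected activity change at or below -50% at 5 µM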
HIF-2a block = HIF-2a inhibition. 786-0 RCC cells HIF-2a reporter, luciferase luminescence, overnight. inhibition, % at 18.8 µM. 360,000 tested, 0.72% active. AID 624352;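 active = inhibition of the luminescence signal of 40% or more relative to plate controls, in a single-dose primary screen at 18.75 µM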
Shn3 inh set2 = Schnurri-3 reporter inhibition in Clone20 osteoblasts | Clone20 osteoblast Shn3 3'UTR firefly luciferase, 24 h | inhibition, % at 12.5 µM | 360,000 tested, 0.52% active;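 active = mean inhibition of at least 75% with every replicate also reaching 75%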
Peg3 prom inh = Peg3 promoter activity inhibition | HeLa PEG-Prom luciferase reporter, luminescence, overnight | inhibition, % at 20 µM | 360,000 tested, 1.7% active | AID 588405;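 active = inhibition of at least 50% at 20 µM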
LMP1 NFkB inh = Epstein-Barr LMP1 NF-kappaB reporter inhibition. LMP1-induced NF-kappaB luciferase reporter cells, luminescence. inhibition, % at 12.5 µM. 350,000 tested, 0.69% active. AID 504558; in the data active = inhibition above about 41%
CF NFkB block = inhibitors of cystic fibrosis induced NF-kB; KKLEB NF-kB-GFP reporter, PAF-induced, GFP fluorescence overnight; inhibition, % at 5 µM; 360,000 tested, 0.86% active;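 active = at least 50% inhibition at 5 µM, scaled per plate between neutral and stimulator controls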;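 also: PAF is a Pseudomonas aeruginosa culture filtrate used as stimulus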
Mdm2 MdmX conf = confirmation of inhibitors of human Mdm2/MdmX interaction, set 2. inhibition, % at 8 µM. 740 tested, 99% active. shares compounds with HIF-2a block. SaOS-2 split-luciferase Mdm2/MdmX complementation, luminescence;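 active = mean inhibition of the luminescence signal across two replicates at or above 26 percent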
Target sequence (O15151 whole entry, looked up): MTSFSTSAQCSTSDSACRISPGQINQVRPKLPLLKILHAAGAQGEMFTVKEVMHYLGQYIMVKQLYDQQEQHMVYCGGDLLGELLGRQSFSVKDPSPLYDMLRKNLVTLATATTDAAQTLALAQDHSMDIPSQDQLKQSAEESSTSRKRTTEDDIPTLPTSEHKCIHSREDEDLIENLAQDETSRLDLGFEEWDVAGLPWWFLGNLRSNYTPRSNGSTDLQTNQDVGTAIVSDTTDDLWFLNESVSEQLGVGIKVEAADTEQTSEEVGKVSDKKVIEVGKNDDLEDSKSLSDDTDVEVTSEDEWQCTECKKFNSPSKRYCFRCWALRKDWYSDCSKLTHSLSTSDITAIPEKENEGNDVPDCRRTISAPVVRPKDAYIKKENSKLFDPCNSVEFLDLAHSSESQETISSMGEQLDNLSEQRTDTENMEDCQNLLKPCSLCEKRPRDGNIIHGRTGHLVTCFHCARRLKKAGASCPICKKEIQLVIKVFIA
Target sequence (Q00987 whole entry, looked up): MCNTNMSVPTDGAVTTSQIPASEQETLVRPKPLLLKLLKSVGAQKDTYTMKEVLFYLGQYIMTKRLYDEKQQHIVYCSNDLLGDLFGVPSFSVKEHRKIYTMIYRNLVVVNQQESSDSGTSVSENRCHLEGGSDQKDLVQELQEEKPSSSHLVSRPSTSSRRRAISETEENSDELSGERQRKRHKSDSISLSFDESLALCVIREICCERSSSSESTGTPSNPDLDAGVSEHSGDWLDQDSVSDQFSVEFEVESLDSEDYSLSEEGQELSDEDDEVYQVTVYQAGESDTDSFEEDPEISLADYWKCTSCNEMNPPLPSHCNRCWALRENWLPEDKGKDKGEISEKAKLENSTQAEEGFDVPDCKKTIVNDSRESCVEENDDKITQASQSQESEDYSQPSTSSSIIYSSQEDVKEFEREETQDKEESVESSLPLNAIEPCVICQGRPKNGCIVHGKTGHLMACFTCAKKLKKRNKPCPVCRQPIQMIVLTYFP
HIF-2a conf = confirmation of HIF-2a inhibitors; shares compounds with HIF-2a block; inhibition, % at 18.8 µM; 1,800 tested, 56% active; 786-0 RCC cells, HIF-2a luciferase reporter luminescence, overnight;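 active = mean inhibition across four replicates of at least 40 percent at the single tested concentration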
HIF-1a cs = inhibits HIF-1a reporter, a counter-screen for HIF-2a inhibitors; shares compounds with HIF-2a block; MiaPaCa-2 HIF-1a luciferase reporter, desferoxamine, overnight; inhibition, % at 18.8 µM; 1,800 tested, 72% active;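 active = mean inhibition of the reporter signal across four replicates at the single tested dose of 50% or more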
Numbers stand for hits; n = inactive; x = not tested or not shown.

SMILES	KKLEB tox	HIF-2a block	Shn3 inh set2	Peg3 prom inh	LMP1 NFkB inh	CF NFkB block	HIF-2a conf	HIF-1a cs	others
CNCC(C)c1ccccc1 (stereo not drawn)	n	n	n	n	n	n	x	x
NC(=S)c1cn(C2OC(CO)C(O)C2O)c2ncnc(N)c12 (stereo not drawn)	-79	52	97	107	n	90	n	105
COC(=O)C1=C(c2ccc(S(C)(=O)=O)cc2)C[C@@H]2CC[C@H]1N2C(=O)N1CCCCC1	n	n	n	n	n	n	x	x
C[C@@H]1O[C@@H](O[C@@H]2C=C3CC[C@@H]4C(CC[C@]5(C)[C@@H](c6ccc(=O)oc6)CC[C@]45O)[C@@]3(C)CC2)[C@H](O)[C@H](O)[C@H]1O (stereo partly drawn)	-76	86	n	107	82	89	46	105
C=C1C(=O)O[C@@H]2C[C@@H](C)[C@@H]3C=CC(=O)[C@@]3(C)[C@@H](O)[C@H]12	-60	97	99	92	94	88	x	x	Mdm2 MdmX conf=100
NC(N)=N/N=C/c1cn(-c2ccccc2)nc1-c1cccs1	n	n	n	106	n	n	x	x	Mdm2 MdmX conf=103
CC(=O)OC[C@]12CCC(C)=C[C@H]1O[C@@H]1[C@H](O)[C@@H](OC(C)=O)[C@@]2(C)[C@]12CO2	-56	90	99	108	74	104	81	105
COc1ccc(CC2NCC(O)C2OC(C)=O)cc1 (stereo not drawn)	n	82	97	108	88	80	85	105
CN1C2CCC1CC(OC(=O)c1cccc(O)c1)C2 (stereo not drawn)	n	n	n	n	n	n	x	x
CN1CN(c2cccc([N+](=O)[O-])c2)CN=C1N[N+](=O)[O-]	n	n	n	n	n	n	x	x
CN1C2CNC(=O)CC1C1CCC2C1 (stereo not drawn)	n	n	n	n	n	n	x	x
COc1cc(/C=C/[N+](=O)[O-])ccc1O	n	70	n	n	n	n	52	n
CC(=O)Nc1ccc(OC(=O)N2CCCCC2)cc1	n	85	n	n	n	n	95	53
CN(C)P1(N(C)C)=Nc2c(c(N)nn2C)C(c2ccccc2)=N1	n	n	n	n	n	n	x	x
CCOC(=O)[C@]12Cc3cc(OC)ccc3[C@H]1N(C1CCCCC1)C(=O)c1cc(OC)ccc12	x	88	x	x	x	x	89	105
CCC(C)C1NC(=O)C(NC(=O)C(CC(C)C)N(C)C(=O)C2CCCN2C(=O)C(C)O)C(C)OC(=O)C(Cc2ccc(OC)cc2)N(C)C(=O)C2CCCN2C(=O)C(CC(C)C)NC(=O)[C@H](C)C(=O)[C@H](C(C)C)OC(=O)CC1O (stereo partly drawn)	-70	83	99	100	93	94	79	100
C[N+](C)(C)CC1CCCc2ccccc2C1=O (stereo not drawn)	n	n	n	n	n	n	x	x
Nc1nnc(P(c2ccccc2)c2ccccc2)s1	n	n	n	n	n	n	x	x
Cc1nc2cc(-c3cccc(F)c3)nn2c(C)c1CCC(=O)N1CCC2(CC1)OCCO2	n	75	n	n	n	n	82	53
O=P(N[C@@H](c1ccccc1)[C@@H]1C[C@H]1CO)(c1ccccc1)c1ccccc1	n	n	n	n	n	n	x	x
CN(C)C1(CNC(=O)c2cc(S(=O)(=O)N3CCOCC3)c(Cl)cc2Cl)CCCCC1	n	n	n	n	n	n	x	x
O=C(NCCCN1CCOCC1)C(Cl)(Cl)Cl	n	n	n	n	n	n	x	x
CC[C@@]1(O)C(=O)OCc2c1cc1n(c2=O)Cc2cc3c(NC(=O)CN)cccc3nc2-1	n	n	n	n	77	n	x	x	Mdm2 MdmX conf=97
FC(F)(F)c1cccc(NC2=NCCS2)c1	n	n	n	n	n	n	x	x
O=C(CNC(=O)OCc1ccccc1)Nc1ccc(Br)cc1C(=O)c1ccccc1	n	n	n	n	n	n	x	x
SMILES	KKLEB tox	HIF-2a block	Shn3 inh set2	Peg3 prom inh	LMP1 NFkB inh	CF NFkB block	HIF-2a conf	HIF-1a cs	others
COc1cc2c(cc1O)C[C@H]1NCCc3cc4c(c-2c31)OCO4	n	50	n	n	n	n	n	104
CCOC(=O)[C@]12Cc3cc(C)ccc3[C@H]1N(C(C)C)C(=O)c1ccccc12	x	88	x	x	x	x	93	108
CCCCn1c(O)c(C(C)=NCc2ccco2)c(=O)[nH]c1=O	n	n	n	n	n	n	x	x
COc1ccccc1OP(=O)(Nc1cccnc1)Oc1ccccc1OC	n	n	n	n	n	n	x	x
CCn1c(O)c(N=Nc2ccc(S(=O)(=O)N3CCOCC3)cc2)c(=O)n(CC)c1=S	n	n	n	n	n	n	x	x
c1ccc(P(c2ccccn2)c2ccccn2)cc1	n	58	n	n	n	n	n	n
NC(=O)CN1CCCC1=O	n	n	n	n	n	n	x	x
CN(C)P1(N(C)C)=NC(C(F)(F)F)=NC(C(F)(F)F)=N1	n	n	n	n	n	n	x	x
CC[C@H]1CN2CCC1C[C@@H]2[C@@H](O)c1ccnc2ccc(OC)cc12 (stereo partly drawn)	n	n	n	n	n	n	x	x
COc1cc(/C=C(/C)[N+](=O)[O-])ccc1OCc1ccccc1Cl	-66	94	96	105	n	85	x	x	Mdm2 MdmX conf=103
Nc1ncnc2c1ccn2[C@@H]1O[C@H](CO)[C@@H](O)[C@H]1O	-97	35	96	100	92	87	n	103	Mdm2 MdmX conf=103

Screening data (PubChem BioAssay)
